Laboratory results reported in PubChem BioAssay (EPA / NIEHS).
Several values for one entry are separate records, joined by “and”; a condition that tells them apart may be missing. Equal values may be shown once. Results filed as inconclusive are left out. More than one record can exist for a structure, and the calls need not agree. Activity calls are given as the source filed them. Rule for the calls: active = hit-call score of the fitted dose curve at least 0.9, where 1 is the maximum; inconclusive = response in the unintended direction; inactive = score below 0.9.

These molecules were tested against rat CYP2D2, Cyp2d26 (gene 25053) (UniProt P10634) (assay: NVS_ADME_rCYP2D2: NovaScreen (NVS) CYP450-related Enzyme Activity (ADME) Assay for rat CYP2D2 (AID 2283124)).
Sequence of rat CYP2D2, Cyp2d26 (gene 25053) (P10634 whole entry, looked up): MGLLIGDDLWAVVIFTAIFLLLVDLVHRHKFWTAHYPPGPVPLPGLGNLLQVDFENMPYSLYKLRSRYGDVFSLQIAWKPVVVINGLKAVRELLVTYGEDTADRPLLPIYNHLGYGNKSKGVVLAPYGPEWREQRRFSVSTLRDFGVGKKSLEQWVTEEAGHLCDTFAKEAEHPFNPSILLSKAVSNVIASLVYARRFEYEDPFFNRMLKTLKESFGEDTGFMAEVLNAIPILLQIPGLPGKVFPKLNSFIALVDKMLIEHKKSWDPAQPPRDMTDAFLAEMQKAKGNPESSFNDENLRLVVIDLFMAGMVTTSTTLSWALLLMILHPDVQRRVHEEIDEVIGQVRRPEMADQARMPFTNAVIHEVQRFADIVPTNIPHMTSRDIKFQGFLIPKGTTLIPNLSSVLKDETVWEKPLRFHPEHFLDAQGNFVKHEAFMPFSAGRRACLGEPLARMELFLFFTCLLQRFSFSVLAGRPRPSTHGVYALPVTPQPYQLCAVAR
Procedure: NVS_ADME_rCYP2D2 is a biochemical, single-readout assay that uses extracted gene-proteins in a cell-free assay. Measurements were taken 0.75 hour after chemical dosing in a 96-well plate.NVS_ADME_rCYP2D2 is one of one assay component(s) measured or calculated from the NVS_ADME_rCYP2D2 assay. It is designed to make measurements of enzyme activity, a form of enzyme reporter, as detected with fluorescence intensity signals by Fluorescence technology.Data from the assay component NVS_ADME_rCYP2D2 was analyzed into 1 assay endpoint. This assay endpoint, NVS_ADME_rCYP2D2, was analyzed in the positive analysis fitting direction relative to Acetonitrile as the negative control and baseline of activity. Using a type of enzyme reporter, loss-of-signal activity can be used to understand changes in the enzymatic activity as they relate to the gene Cyp2d2. Furthermore, this assay endpoint can be referred to as a primary readout, because this assay has produced multiple assay endpoints where this one serves a enzymatic activity function. To generalize the intended target to other relatable targets, this assay endpoint is annotated to the cyp intended target family, where the subfamily is xenobiotic metabolism.
Binding assays used specific radioligands (tritiated, iodinated) with non-radioactive competitive displacement ligands in agonist or antagonist protocols (as indicated) and various reference compounds and inhibitors to titrate specific binding to receptors and transporters. Most enzyme assays (CYPs, kinases, phosphatases, proteases, HDACs) used recombinant protein and specific substrates (fluorescence mostly, some colorimetric and radioactive) and inhibitors, followed by a biochemical separation of substrate and product. All assays for the biochemical HTS were initially run in duplicate at a single concentration (10 uM for CYP450 assays and 25 uM for all others). Assay-chemical combinations meeting a pre-defined threshold (e.g., 30% inhibition and other criteria defined below) were then run in singleton concentration-response format with maximum concentration of 20 uM for CYPs and 50 uM for all others. Each assay was run with positive and negative controls, and concurrent controls on every plate. The follow-up (secondary) screen tested active chemical-pairs in concentration series, as well as a few additional assays not tested in the primary screen, some selected negative inactives, and several cases re-run in the concentration series for confirmatory purposes.

SMILES | AC50 | outcome
CCOP(=S)(OCC)SCn1c(=O)oc2cc(Cl)ccc21 | 2.07 µM (active) | 
CCCC1COC(Cn2cncn2)(c2ccc(Cl)cc2Cl)O1 (configuration not stated) | 7.44 µM (active) and 7.78 µM (active) | 
CCOC(=O)C(Cl)Cc1cc(-n2nc(C)n(C(F)F)c2=O)c(F)cc1Cl (configuration not stated) |  | inactive
C#CCOS(=O)OC1CCCCC1Oc1ccc(C(C)(C)C)cc1 (configuration not stated) | 10 µM (active) | 
COC(=O)C(C)Oc1ccc(Oc2ccc(Cl)cc2Cl)cc1 (configuration not stated) | 7.38 µM (active) and 10 µM (active) | inactive
CCOC(=O)CC(SP(=S)(OC)OC)C(=O)OCC (configuration not stated) | 6.28 µM (active) | 
Cc1ccc(-c2c(Cl)nc(C#N)n2S(=O)(=O)N(C)C)cc1 | 4.31 µM (active) | 
OC(c1ccc(Cl)cc1)(c1cncnc1)c1ccccc1Cl (configuration not stated) | 6.92 µM (active) | 
CCCN(CCC)c1c([N+](=O)[O-])cc(S(N)(=O)=O)cc1[N+](=O)[O-] | 1.3 µM (active) | 
COc1ccc(C(c2ccc(OC)cc2)C(Cl)(Cl)Cl)cc1 |  | inactive
CC1COC(Cn2cncn2)(c2ccc(Oc3ccc(Cl)cc3)cc2Cl)O1 (configuration not stated) | 1.4 µM (active) | 
